Source: PubChem BioAssay
CYP2C9 act – increases human cytochrome P450 2C9 activity | AID 1024 | activation factor at 5 µM | hit rate 1.4% among 96,000 | recombinant CYP2C9, luciferin-H conversion, luminescence; hits give high values; factor 1 = untreated enzyme, 0 = blocked | P11712;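 active = activation factor of 2 or more for CYP2C9 at a 5 µM dose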
CYP2C19 inhib – inhibitors of human CYP2C19; P33261; CYP2C19 Supersomes, luciferin-H EGE luminescence, 30 min; inhibition, % at 5 µM; hit rate 21% among 96,000; AID 778;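 active = CYP2C19 inhibition above a set limit at 5 µM in the primary screen, cut at about 50% in these data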
Target sequence (P33261 whole entry, looked up): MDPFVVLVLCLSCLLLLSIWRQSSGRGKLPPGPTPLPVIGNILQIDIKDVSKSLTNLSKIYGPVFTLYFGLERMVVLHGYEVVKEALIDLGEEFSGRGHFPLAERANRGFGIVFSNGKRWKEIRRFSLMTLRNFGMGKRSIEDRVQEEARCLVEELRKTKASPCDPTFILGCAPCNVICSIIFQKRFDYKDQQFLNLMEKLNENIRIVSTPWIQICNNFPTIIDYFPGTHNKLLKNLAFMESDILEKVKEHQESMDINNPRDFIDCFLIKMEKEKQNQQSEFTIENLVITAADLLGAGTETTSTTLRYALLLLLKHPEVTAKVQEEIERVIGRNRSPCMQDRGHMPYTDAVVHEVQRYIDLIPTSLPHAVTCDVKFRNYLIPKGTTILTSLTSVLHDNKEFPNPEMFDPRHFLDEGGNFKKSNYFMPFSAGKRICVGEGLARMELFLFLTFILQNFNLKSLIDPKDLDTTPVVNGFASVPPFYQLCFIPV
CYP2C19 act – cytochrome P450 2C19 (human) activation; recombinant CYP2C19, luciferin-H EGE luminescence; hits give high values; 0 = fully inhibited enzyme, 1 = untreated enzyme; P33261; activation factor at 5 µM; 96,000 tested, under 10 active; AID 1025;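 active = activation factor of at least 2 at 5 µM in the primary screen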
CYP2C9 inh – inhibitors of human CYP2C9; P11712; CYP2C9 Supersomes, luciferin-H conversion, luminescence; inhibition, % at 5 µM; hit rate 20% among 96,000; AID 777;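 active = blocking of liver enzyme CYP2C9 beyond about 50% at 5 µM, limit read from the data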
Measles CPE – protection of cells from measles virus | hit rate 1.5% among 140,000 | AID 841 | Measles virus-infected cells, CPE protection, absorbance | protection (pct of control), % at 4 µM; in the data active = protection mostly above about 24%, no sharp cut-off; inactive = mostly below about 26%
Hits are given with their value; n = inactive; x = not tested or not shown. Rows were chosen to be rich in hits. Some 22% of all compounds tested hit in one or more screens of this group.

SMILES	CYP2C9 act	CYP2C19 inhib	CYP2C19 act	CYP2C9 inh	Measles CPE
COc1cccc(-c2cc(C(F)(F)F)nc(N3CCC(C)CC3)n2)c1	n	n	n	n	n
CCOC(=O)c1cc(NC(=O)c2ccoc2C)cc(C(=O)OCC)c1	n	n	n	52.1	n
CC1CCN(c2c(NCC3CCC(C(=O)NCc4ccccc4Cl)CC3)c(=O)c2=O)CC1 (configuration not stated)	x	x	x	x	n
O=[N+]([O-])c1ccc(NC(=S)N2CCc3ccccc3C2)cc1	x	x	x	x	n
COc1ccc(-n2nnc3c(SCC(=O)c4ccccc4)ncnc32)cc1	n	n	n	n	n
Cc1ccc(NC(=O)/C=C\C(=O)NCC(=O)O)cc1C	x	x	x	x	n
CCN1CCCC1CN(Cc1cc2ccc(C)cc2[nH]c1=O)C(=S)Nc1ccccc1OC (configuration not stated)	x	x	x	x	n
C=CCc1cccc2cc(C(=O)N3CCN(C(=O)c4ccco4)CC3)c(=O)oc12	2.3	n	n	n	n
COc1ccc(OC)c(S(=O)(=O)N2CCC(C(=O)Nc3ccc(C)c(C)c3)CC2)c1	2.5	n	n	n	n
Cc1nc2ccccc2c(=O)n1/N=C/c1ccncc1	n	76.4	n	n	n
O=C(c1cc2c(s1)CCCCC2)N1CCN(c2ncccn2)CC1	n	69	n	92	n
Cn1ncc(C#N)c1NC(=O)C1CC(c2c(F)cccc2Cl)=NO1 (configuration not stated)	n	77	n	72	n
CCCC1=C(C(=O)OCC)C(c2ccc(OC)c(CSc3ccccn3)c2)C(C#N)=C(N)O1 (configuration not stated)	x	x	x	x	n
COCCNC(=O)c1ccc2ccccc2n1	n	n	n	n	n
O=C(CS(=O)c1cccc(C(F)(F)F)c1)Nc1ccc(Cl)cc1Cl (configuration not stated)	2.1	99.6	n	n	n
O=C(c1ccc(CN2CCOCC2)cc1)N1CCN(Cc2ccccc2)CC1	n	n	n	n	43.6
Cc1ccc(S(=O)(=O)N(C)C)cc1NC(=O)COC(=O)/C(=C/c1ccc(F)cc1)c1cccs1	x	x	x	x	n
Cc1cccc(-n2c(SCc3ccc(C#N)cc3)nnc2-c2c[nH]c3ccccc23)c1	x	x	x	x	n
COCCn1c(=O)[nH]c(=O)c2c(C(F)(F)F)cc(-c3cccs3)nc21	x	x	x	x	n
CCc1noc(C)c1C(=O)Nc1sc(C(=O)N(C)C)c(C)c1C(=O)OC	n	n	n	59.6	n
Cc1cc(Cl)ccc1NC(=S)Nc1cccnc1	n	54	n	n	n
O=C(c1ccc(Cn2cc(Br)cn2)cc1)N1N=C(C(F)F)CC1(O)C(F)F (configuration not stated)	x	x	x	x	n
CCC(c1nnnn1Cc1ccco1)N(Cc1cc2cc(C)cc(C)c2[nH]c1=O)CC1CCCO1 (configuration not stated)	n	74.4	n	79.1	n
O=C(NC1CCCCCC1)C1CCCN(S(=O)(=O)c2cccs2)C1 (configuration not stated)	n	n	n	77	n
COc1ccc(S(=O)(=O)N(CCc2ccccc2)CC(=O)O)cc1C	n	62	n	73	n
SMILES	CYP2C9 act	CYP2C19 inhib	CYP2C19 act	CYP2C9 inh	Measles CPE
O=S(=O)(c1ccc(Cl)cc1)N1CCN(c2ccc(N3CCOCC3)nn2)CC1	n	n	n	n	n
O=C(CSc1nnc(CCc2ccccc2)n1-c1ccc(Cl)cc1)NCc1ccccc1	n	84	n	89	n
COC(=O)C1=C(CSc2nncn2C)NC(=O)NC1c1ccc(F)cc1 (configuration not stated)	n	n	n	n	n
CN(Cc1ccccc1)C(=O)c1cc2ccccc2o1	n	94.0	n	n	n
CCOc1ccccc1NC(=O)CSc1nnc(CNC(=O)c2ccco2)o1	n	n	n	n	n
Cc1ccc(S(=O)(=O)N(C)Cc2cc3ccccc3[nH]c2=O)cc1	n	n	n	n	n
O=C(O)Cn1c(P(=O)(O)c2ccccc2)nc2ccccc21	n	n	n	n	n
O=C(OCC(=O)c1c[nH]c2ccccc12)c1cc2ccccc2cc1O	x	x	x	x	n
CCOC(=O)C(=Cc1ccc(-c2ccsc2C(=O)OC)o1)C(=O)OCC	n	n	n	50	n
COc1ccc(OC2C(=O)N(Cc3ccc(F)cc3)C2c2ccc(OC)c(OC)c2)cc1 (configuration not stated)	n	72	n	60	n
O=C(CSc1nc2ccccc2c(=O)n1NC(=O)c1ccccc1)c1ccc(Cl)cc1	n	n	n	78	n
CCCCCOC(=O)CC(C(=O)OCCCCC)N1CCCCC1 (configuration not stated)	x	x	x	x	n
O=C(Cc1ccccc1)Nc1ccc(-c2nnc(-c3ccco3)o2)cc1	x	x	x	x	n
Cn1c(=O)cc(OCC(=O)NCc2ccccn2)c2ccccc21	n	n	n	n	n
Fc1ccc(CNC(=S)Nc2ccc(Cl)cc2)cc1	n	84	n	n	n
Cc1ccc(-c2nc3cnccn3c2Nc2ccc3c(c2)OCO3)cc1	n	78.1	n	86.2	n
Cc1ccc(S(=O)(=O)N2CCC(C(=O)NCc3ccncc3)CC2)cc1	n	84	n	99	n
O=C(Cc1ccccc1)N/N=C/c1ccc(-c2ccc([N+](=O)[O-])cc2)o1	x	x	x	x	n
CCOC(=O)C1C(C)N=C2SCC(=O)N2C1c1cccc(Br)c1 (configuration not stated)	n	85.3	n	85.0	n
CC(C)C(=O)NC(=S)Nc1ccccc1C(F)(F)F	n	72.9	n	62.7	n
O=C(NCCN1CCCC1)C1(S(=O)(=O)c2ccc(Cl)cc2)CC1	n	n	n	n	n
COCCn1c(Cc2ccccc2)nnc1SCC(=O)N(C)C	n	n	n	n	n
CC(C)c1ccc(C(=O)NNC(=O)C2CC=CCC2C(=O)O)cc1 (configuration not stated)	x	x	x	x	29
CCC(=O)Oc1ccc(-c2nc(-c3cccnc3)no2)cc1	n	68	n	70	n
Cc1ccc(N(C(=O)Cn2nnc3ccccc32)C(C(=O)NCc2ccccc2)c2ccccn2)cc1 (configuration not stated)	x	x	x	x	n
SMILES	CYP2C9 act	CYP2C19 inhib	CYP2C19 act	CYP2C9 inh	Measles CPE
CCOC(=O)C(=CNc1ccccc1C)C(=O)OCC	n	n	n	n	n
CC1Cc2ccccc2N1C(=O)CSc1nnnn1C1CCCC1 (configuration not stated)	n	n	n	58	n
Cc1ccc(S(=O)(=O)c2c(N)n(CCN3CCOCC3)c3nc4ccccc4nc23)cc1C	n	72.3	n	n	n
CCN(C(=O)CSc1nnc(NC2CCCCC2)s1)C1CCS(=O)(=O)C1 (configuration not stated)	n	n	n	n	n
C/C(=N\NC(=O)c1ccccn1)C12CC3CC(CC(C3)C1)C2	n	n	n	n	n
C/C(CCN1CCc2nc(-c3ccccc3)c(-c3ccccc3)cc2C1)=N\O[C@@H](C)c1cc(-c2c(C)cc(C)cc2C)no1	x	x	x	x	n
Cc1ccc(C)c(S(=O)(=O)C(C#N)c2nc3ccccc3nc2N2CC(C)OC(C)C2)c1 (configuration not stated)	n	51.9	n	98.7	n
COc1ccc(S(=O)(=O)NC2CCCCC2)c(C)c1C	n	95.6	n	n	n
O=C(NC1CCCCC1)C1CCN(c2cnccn2)CC1	n	n	n	n	n
O=C(Nc1cccc(-c2nc3cc(Cl)ccc3o2)c1)C1CCCO1 (configuration not stated)	n	n	n	71.0	n
